This test is described as follows: NCI Yeast Anticancer Drug Screen. Data for the mlh1 strain (AID 171).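 Further: 0% = growth of vehicle-treated control cultures of the same strain.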 Particulars: S. cerevisiae mlh1 strain growth inhibition, hits give high values. Here is the method: Growth inhibition of yeast strains with defined genetic alterations is measured as a screen for potential anti-cancer activity. Selected strains with alterations in DNA damage repair or cell cycle control were exposed to compounds and growth inhibition was measured relative to vehicle treated controls. The strain used in this assay is mlh1

The panel holds about 79,000 compounds, 15% with a hit somewhere; the sample as a whole holds those more often. Unmarked numbers belong to inactive results. Activity calls are given as the source filed them. No stated cut-off is given here; in the data, active means growth inhibition above about 70%; inactive means the rest.

In the case of `COC(=O)C(Cc1c[nH]c2ccccc12)N1CN(C)c2ccccc2C1=O` (stereo not given), the growth inhibition runs as follows: (at 1.2 µM) 2%; (at 3.7 µM) 0%; (at 11.0 µM) 0%; (at 33.0 µM) 6%; (at 100.0 µM) 99% (active).

For the molecule `CC1=COC2=C(C)C(=O)C(=O)c3c(C)ccc1c32`, the growth inhibition by setting is: (at 1.2 µM) 25%; (at 3.7 µM) 27%; (at 11.0 µM) 47%; (at 33.0 µM) 82% (active); (at 100.0 µM) 94% (active).

Take `Nc1cc2c(cc1N)-c1ccccc1C2=O`: the growth inhibition is, setting by setting: (at 1.2 µM) -1%; (at 3.7 µM) -2%; (at 11.0 µM) -2%; (at 33.0 µM) 2%; (at 100.0 µM) 86% (active).

On to `CCCCS/C(=C(/C#N)C(N)=O)c1cc2c([nH]1)CCCC2`, for which the growth inhibition was -13% (at 1.2 µM); -19% (at 3.7 µM); -30% (at 11.0 µM); -36% (at 33.0 µM); 54% (at 100.0 µM).

Consider `Cc1cccc(C)c1NC(=O)CCC(=O)C(C)C(=O)c1ccc(O)cc1` (stereo not given), for which the growth inhibition runs as follows: (at 1.2 µM) -2%; (at 3.7 µM) -3%; (at 11.0 µM) -1%; (at 33.0 µM) -2%; (at 100.0 µM) -1%.

Take `COc1cc([N+](=O)[O-])c2ncccc2c1Br`: the growth inhibition by setting is: (at 1.2 µM) -10%; (at 3.7 µM) -5%; (at 11.0 µM) -3%; (at 33.0 µM) -3%; (at 100.0 µM) -4%.

Turning to `COc1cccc(C(NC2=NCCC=N2)c2cc3c(cc2O)OCO3)c1O` (stereo not given), the growth inhibition runs as follows: (at 1.2 µM) -4%; (at 3.7 µM) -3%; (at 11.0 µM) 2%; (at 33.0 µM) 3%; (at 100.0 µM) 4%.

`CCC(C)COC(=O)Nc1cccc(Cl)c1` (stereo not given): the growth inhibition is -6% (at 1.2 µM); -5% (at 3.7 µM); -7% (at 11.0 µM); 57% (at 33.0 µM); 99% (active) (at 100.0 µM).

Values taken from PubChem BioAssay (NCI).
